Our source for the outcome and AC50 values is PubChem BioAssay (EPA / NIEHS).

Experiment [1] in a line: CCTE_Padilla_ZF_Score.Craniofacial: CCTE's 144 Hour Post-fertilization zebrafish Assay Score for Craniofacial Malformation, Padilla Lab (AID 2284405). A digest of the protocol: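 Wild-type zebrafish embryos (with chorions), one per well in 10% Hanks', were dosed at 6–8 hpf in sealed plates and kept at 26C. They were rinsed at 5 dpf. At 6 dpf two blinded assessors scored craniofacial malformations by brightfield stereomicroscopy.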

Experiment [2] can be described thus: CCTE_Padilla_ZF_Score.Edema: CCTE's 144 Hour Post-fertilization zebrafish Assay Score for Edema Malformation, Padilla Lab (AID 2284406). A digest of the protocol: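 Wild-type zebrafish embryos, one per well in Hanks' solution, dosed at 6-8 hpf, sealed and reared at 26C on a 14:10 h cycle; rinsed on 5 dpf. At 6 dpf, blinded assessors scored edema by stereomicroscopy.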

Experiment [3] can be described thus: CCTE_Padilla_ZF_Score.Spine: CCTE's 144 Hour Post-fertilization zebrafish Assay Score for Spine Malformation, Padilla Lab (AID 2284407). The gist of the method: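 Wild-type zebrafish embryos, one per well in Hanks' solution, dosed at 6–8 hpf in sealed plates at 26C, 14:10 h light:dark; rinsed at 5 dpf. Two blinded assessors scored spinal defects by stereomicroscopy at 6 dpf; fitted versus DMSO.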

Experiment [4] is described as follows: CCTE_Padilla_ZF_Score.Swim_bladder: CCTE's 144 Hour Post-fertilization zebrafish Assay Score for Swim Bladder Malformation, Padilla Lab (AID 2284408). The gist of the method: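 Wild-type zebrafish embryos, one per well in 10% Hanks', dosed at 6–8 hpf, sealed, reared at 26C and rinsed at 5 dpf. Blinded assessors scored uninflated swim bladder by stereomicroscopy at 6 dpf, relative to DMSO.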

Experiment [5] is described as follows: CCTE_Padilla_ZF_Score.Position: CCTE's 144 Hour Post-fertilization zebrafish Assay Score for Position, Padilla Lab (AID 2284409). The gist of the method:
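Wild-type zebrafish embryos (with chorions) exposed singly from 6–8 hpf in sealed wells of Hanks' solution at 26C, rinsed at 5 dpf. At 6 dpf, blinded assessors scored abnormal water-column position by brightfield stereomicroscopy, relative to DMSO.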

Experiment [6] in a line: CCTE_Padilla_ZF_Score.Living: CCTE's 144 Hour Post-fertilization zebrafish Assay Score for Viability, Padilla Lab (AID 2284410).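 Note: larval death at 6 dpf judged by absent heartbeat or coagulation.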 The gist of the method: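 Wild-type zebrafish embryos were exposed singly from 6–8 hpf in sealed wells of Hanks' solution at 26C, then rinsed at 5 dpf. At 6 dpf, blinded assessors scored mortality (no heartbeat or coagulation) by stereomicroscopy, fitted against DMSO.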

Experiment [7] can be described thus: CCTE_Padilla_ZF_Score.General: CCTE's 144 Hour Post-fertilization zebrafish Assay Score for General Malformation, Padilla Lab (AID 2284411). A digest of the protocol: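 Wild-type zebrafish embryos were plated singly at 6-8 hpf in 10% Hanks' and exposed in sealed wells at 26C until rinsed on 5 dpf. At 6 dpf two blinded assessors scored mortality, hatching and malformations by stereomicroscopy; gain-of-signal versus DMSO.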

Experiment [8] is described as follows: CCTE_Padilla_ZF_Score.Blood_pooling: CCTE's 144 Hour Post-fertilization zebrafish Assay Score for Blood Pooling, Padilla Lab (AID 2284415). A digest of the protocol: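 Wild-type outbred zebrafish embryos, one per well in 10% Hanks', exposed from 6–8 hpf in sealed plates at 26C on 14:10 h light:dark, rinsed at 5 dpf. Blinded stereomicroscope scoring of blood pooling at 6 dpf; gain-of-signal versus DMSO.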

Experiment [9] is described as follows: CCTE_Padilla_ZF_Score.Any: CCTE's 144 Hour Post-fertilization zebrafish Assay Score for Any Mortality or Malformation, Padilla Lab (AID 2284416). A digest of the protocol:
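Wild-type zebrafish embryos with chorions, one per well in 10% Hanks' from 6–8 hpf, dosed in sealed plates at 26 C, 14:10 h light:dark; rinsed at 5 dpf; blinded scoring at 6 dpf for death or malformation, versus DMSO.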

A short description of experiment [10]: CCTE_Padilla_ZF_Score.Tail: CCTE's 144 Hour Post-fertilization zebrafish Assay Score for Tail Malformation, Padilla Lab (AID 2284414). A digest of the protocol:
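Wild-type zebrafish embryos, one per well in 200 uL 10% Hanks', dosed at 6-8 hpf, sealed, and kept at 26 C on a 14:10 h light cycle. Chemical was rinsed out at 5 dpf. Blinded brightfield scoring of tail defects followed at 6 dpf.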

Another experiment relates to TTR (gene 7276). The experiment in a line: CCTE_GLTED_hTTR_0.125uM: CCTE's human Transthyretin (hTTR) Inhibition Assay, with 0.125uM TTR, Great Lakes Toxicology and Ecology Division (GLTED) Lab (AID 2284431).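 Note: hits lower the fluorescence signal relative to DMSO baseline.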 The gist of the method:
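Probe-displacement format: chemicals competing for the T4 site release ANSA from 0.125uM TTR during a 2 h incubation, measured by fluorescence at 380 excitation and 475 emission.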

Active and inactive are the calls of the source. Rule for the calls: active = hit-call score of the fitted dose curve at least 0.9, where 1 is the maximum; inactive = score below 0.9.

A word on the AC50: it is the midpoint of the concentration-response curve, whichever way the signal moves. Take `C=CC(=O)OCCC(F)(F)C(F)(F)C(F)(F)C(F)(F)F`: the molecule was called inactive in experiment [1], in experiment [2], in experiment [3], in [5] and in experiment [8]. Besides, the AC50 in experiment [4] is 88.3 µM (active); in experiment [6] it was 20.9 µM (active); in [7], 76.7 µM (active); in experiment [9] it was 30 µM (active).
Regarding `C=CC(=O)OCC(F)(F)C(F)(F)C(F)(F)C(F)(F)C(F)(F)C(F)(F)C(F)(F)C(F)F`, the call in experiment [1], in [2], in experiment [3], in [5], in [6] and in experiment [7] was inactive. Further, the molecule was classed as inactive in experiment [10], in experiment [8] and in experiment [9]. Also, in experiment [4], the AC50 was 102 µM (active).
Regarding `O=C(F)C1(F)C(F)(F)C(F)(F)C(F)(F)C(F)(F)C1(F)F`, the result in experiment [1], in [2], in [3], in experiment [4], in [5] and in experiment [6] was inactive. The result in [7], in [8] and in experiment [9] was inactive.
For the molecule `O=C(O)CCC(F)(F)C(F)(F)C(F)(F)F`, the result in experiment [1], in experiment [2], in experiment [3], in experiment [4], in experiment [5] and in [6] was inactive. Also, the result in [7] and in experiment [8] was inactive. Further, in [9], the half-maximal activity concentration (AC50) was 77.1 µM (active).
As for `O=C(Cl)C(F)(F)C(F)(F)C(F)(F)C(F)(F)C(F)(F)C(F)(F)C(F)(F)F`, the outcome in experiment [1], in [3], in [4], in [5], in experiment [6] and in [7] was inactive. Further, in [8], the outcome was inactive. Further, the concentration at half-maximal activity (AC50) in [2] and in [9] was 86.8 µM (active) throughout.
Regarding `Nc1cc([N+](=O)[O-])cc(Cl)c1O`, in experiment [7], the result was inactive.
As to `O=C(O)C(F)(F)C(F)(F)C(F)(F)C(=O)O`, the result in [1], in experiment [2], in experiment [3], in experiment [4], in [5] and in [6] was inactive. Also, the call in [7], in experiment [8] and in experiment [9] was inactive.
Turning to `CN1CN(C)CN(C)C1`, in experiment [7], the outcome was inactive.
The same measure, in the same setting: for `CC(C)CCCC(C)CCO` (stereo unspecified) the value was “inactive”.
For the molecule `O=S(=O)(Cl)C(F)(F)C(F)(F)C(F)(F)C(F)(F)C(F)(F)C(F)(F)C(F)(F)C(F)(F)F`, the call in [1], in [7] and in experiment [8] was inactive. Besides, the half-maximal activity concentration (AC50) in experiment [2] was 33.5 µM (active); in experiment [3] it was 88.8 µM (active); in experiment [4], 12.1 µM (active); in experiment [5], 81.7 µM (active); in [6] it was 88.8 µM (active); in experiment [9] it was 12.1 µM (active).
On to `CCN(CCO)S(=O)(=O)C(F)(F)C(F)(F)C(F)(F)C(F)(F)C(F)(F)C(F)(F)C(F)(F)C(F)(F)F`, for which the outcome in experiment [1], in experiment [2], in [3], in experiment [4], in experiment [5] and in experiment [6] was inactive. The molecule was classed as inactive in [7], in [8] and in [9].
As to `NC(=O)C(F)(F)C(F)(F)C(F)(F)C(F)F`, the result in experiment [1], in experiment [2], in experiment [3], in experiment [4], in [5] and in experiment [6] was inactive. For the same molecule, the result in experiment [7], in experiment [8] and in [9] was inactive.
Regarding `FC(F)(F)C(F)(F)C(F)(F)C(F)(F)C(F)(F)C(F)(F)C(F)(F)CCI`, the molecule was classed as inactive in experiment [1], in experiment [2], in [3], in [4], in experiment [5] and in experiment [6]. Besides, the result in [7], in [8] and in experiment [9] was inactive.
For the molecule `O=S(=O)(O)CCC(F)(F)C(F)(F)C(F)(F)C(F)(F)C(F)(F)C(F)(F)C(F)(F)C(F)(F)F`, the outcome in experiment [1], in experiment [2], in experiment [3], in experiment [4], in experiment [5] and in experiment [6] was inactive. Moreover, the outcome in experiment [7], in experiment [8] and in experiment [9] was inactive.
As for `C[Si](Cl)(Cl)CCC(F)(F)C(F)(F)C(F)(F)C(F)(F)C(F)(F)C(F)(F)F`, the molecule was classed as inactive in experiment [1], in experiment [2], in [3], in experiment [4], in experiment [5] and in [6]. For the same molecule, the outcome in experiment [7], in experiment [8] and in experiment [9] was inactive.
Consider `c1ccc(C[P+](c2ccccc2)(c2ccccc2)c2ccccc2)cc1`, for which the outcome in experiment [7] was inactive.
As to `CCN=C1C=CC(=C(c2ccc(N(CC)CC)cc2)c2ccc(N(CC)CC)cc2)c2ccccc21`, the AC50 in the experiment with TTR (gene 7276) is 1.85 µM (active).
Consider `FC(F)(F)C(F)(F)C(F)(F)CC1CO1` (stereo unspecified), for which the outcome in experiment [1], in experiment [2], in experiment [3], in experiment [4], in experiment [5] and in [6] was inactive. Besides, the molecule was classed as inactive in experiment [7], in [8] and in experiment [9].
As for `NC(=O)C(F)(F)C(F)(F)C(F)(F)C(F)(F)C(F)(F)C(F)(F)C(F)(F)F`, the result in [1], in experiment [2], in [3], in [4], in experiment [5] and in experiment [6] was inactive. Besides, the molecule was called inactive in experiment [7], in experiment [8] and in [9].
For the molecule `OCCCC(F)(F)C(F)(F)C(F)(F)C(F)(F)C(F)(F)C(F)(F)C(F)(F)C(F)(F)F`, the outcome in experiment [1], in experiment [2], in experiment [3], in experiment [4], in experiment [5] and in [6] was inactive. Moreover, the outcome in [7], in [8] and in [9] was inactive.
Take `CCN(CC)c1ccc(C=O)cc1`: the molecule was called inactive in [7].
For `OCC(F)(F)C(F)(F)C(F)(F)C(F)(F)C(F)(F)C(F)(F)CO`, the AC50 in [1] is 80.4 µM (active); in experiment [2], 62.9 µM (active); in [4], 11.6 µM (active); in experiment [7] it was 47.7 µM (active); in experiment [9], 62.4 µM (active). The result in [3], in experiment [5], in experiment [6] and in experiment [8] was inactive.
Turning to `OCC(F)(F)C(F)(F)C(F)(F)C(F)(F)C(F)(F)C(F)(F)C(F)(F)C(F)(F)CO`, the outcome in [1], in [2], in [3], in experiment [5] and in experiment [8] was inactive. Moreover, the half-maximal activity concentration (AC50) in [4] is 3.96 µM (active); in [6], 22.2 µM (active); in experiment [7], 4.17 µM (active); in experiment [9], 5.84 µM (active).
Consider `CCN=c1cc2oc3cc(NCC)c(C)cc3c(-c3ccccc3C(=O)OCC)c-2cc1C`, for which, in the experiment on TTR (gene 7276), the AC50 is 32.2 µM (active).
`C=C(C)C(=O)OCC(F)(F)C(F)(F)C(F)(F)C(F)F`: the call in experiment [1], in [2], in experiment [3], in experiment [4], in [5] and in experiment [6] was inactive. In addition, the molecule was called inactive in experiment [7] and in [8]. Further, in experiment [9], the AC50 is 30 µM (active).
In the case of `NC(=O)C(F)(F)C(F)(F)C(F)(F)F`, the result in experiment [1], in [2], in experiment [3], in experiment [4], in experiment [5] and in [6] was inactive. The molecule was classed as inactive in [7], in [8] and in experiment [9].
For the molecule `CCCCCCCC/C=C\CCCCCCCC(=O)N(C)CC(=O)O`, the concentration at half-maximal activity (AC50) in the experiment on TTR (gene 7276) was 3.75 µM (active).
With `CCOC(=O)CC(=O)C(F)(F)C(F)(F)F`, the result in experiment [1], in experiment [2], in [3], in experiment [4], in [5] and in experiment [6] was inactive. Also, the molecule was classed as inactive in [7], in experiment [8] and in experiment [9].
Take `CN(C(=O)C(F)(F)C(F)(F)C(F)(F)F)[Si](C)(C)C`: the molecule was classed as inactive in [1], in experiment [2], in [3], in experiment [4], in experiment [5] and in experiment [6]. The result in experiment [7], in experiment [8] and in experiment [9] was inactive.
Consider `CCC(Cc1c(I)cc(I)c(N)c1I)C(=O)O` (stereo unspecified), for which the AC50 in the experiment on TTR (gene 7276) was 2.1 µM (active).
As for `O=C(c1ccccc1)c1ccc(O)cc1O`, the molecule was called inactive in [7]. Besides, the AC50 in the experiment with TTR (gene 7276) is 0.0464 µM (active).
